Hits are enriched below; roughly 3.5% of the tested compounds scored in any of these assays.
BoNT-A LC inh2: BoNT/A light chain protease inhibitors, primary screen, biochemical, flow cytometry, MLPCN library; inhibition, % at 10 µM; Botulinum neurotoxin type A light chain protease (Clostridium botulinum A str. ATCC 3502); multiplex microsphere protease substrate cleavage; actives 0.17% (n = 360,000); AID 588499, 2011; further: plate controls were buffer without enzyme for full effect and enzyme alone for no effect
Autofluor counter: compound fluorescence in toxin protease inhibitor counterscreen. fluorescence intensity (test concentration not listed). actives 3.1% (n = 360,000). compound autofluorescence counterscreen, microsphere flow cytometry; active compounds read high; in the data active means fluorescence intensity above about 16000; inconclusive means no clear call, values can overlap the other calls
BoNT-F LC inh: BoNT/F light chain protease inhibitors, primary screen, biochemical, flow cytometry, MLPCN library; Multiplex microsphere protease cleavage assay; inhibition, % at 10 µM; actives 0.22% (n = 360,000); AID 588497, 2011; in the data active means inhibition above about 35%, passing the limit was not always enough; inconclusive means no clear call, values can overlap the other calls; further: plate controls were buffer without enzyme for full effect and enzyme alone for no effect
Anthrax LF inh2: Bacillus anthracis LF protease inhibitors, primary screen, biochemical, multiplex microsphere, MLPCN library | Lethal factor (Bacillus anthracis), P15917 | multiplex microsphere protease cleavage assay | inhibition, % at 10 µM | actives 0.12% (n = 360,000) | AID 588501, 2011; further: plate controls were buffer without enzyme for full effect and enzyme alone for no effect
Target sequence (P15917 whole entry, looked up): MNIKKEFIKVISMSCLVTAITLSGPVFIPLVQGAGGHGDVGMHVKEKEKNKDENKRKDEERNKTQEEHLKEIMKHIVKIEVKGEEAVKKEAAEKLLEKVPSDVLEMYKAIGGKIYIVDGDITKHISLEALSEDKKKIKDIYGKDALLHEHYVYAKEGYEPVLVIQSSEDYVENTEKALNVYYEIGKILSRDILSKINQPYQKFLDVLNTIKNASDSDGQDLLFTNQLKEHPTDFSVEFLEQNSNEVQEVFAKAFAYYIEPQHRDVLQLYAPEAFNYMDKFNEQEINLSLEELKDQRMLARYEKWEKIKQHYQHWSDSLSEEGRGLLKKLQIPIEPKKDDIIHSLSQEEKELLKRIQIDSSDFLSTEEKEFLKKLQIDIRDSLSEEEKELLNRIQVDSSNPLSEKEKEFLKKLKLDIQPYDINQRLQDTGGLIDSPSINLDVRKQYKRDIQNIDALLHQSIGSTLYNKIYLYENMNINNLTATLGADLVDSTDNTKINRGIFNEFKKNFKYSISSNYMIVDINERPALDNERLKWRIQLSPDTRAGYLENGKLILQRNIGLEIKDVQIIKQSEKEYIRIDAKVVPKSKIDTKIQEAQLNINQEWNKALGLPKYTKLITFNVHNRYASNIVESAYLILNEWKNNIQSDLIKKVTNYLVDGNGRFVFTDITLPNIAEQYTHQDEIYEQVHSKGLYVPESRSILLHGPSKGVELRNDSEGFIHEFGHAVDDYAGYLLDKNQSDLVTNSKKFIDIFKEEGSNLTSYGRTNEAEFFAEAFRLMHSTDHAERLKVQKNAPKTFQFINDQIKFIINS
Active calls of the source: *; u = inconclusive. Unless noted, no stated cut-off is given here; in the data, active means inhibition above about 30%; inconclusive means no clear call, values can overlap the other calls; inactive means below that.

SMILES	BoNT-A LC inh2	Autofluor counter	BoNT-F LC inh	Anthrax LF inh2
O=C(CSc1ccccc1)N1CCCC(N2CCN(c3ccccc3)CC2)C1 (stereo not given)	1.3	5194	3.9	-2.2
Cc1cc(/C=C(/C#N)c2nc3ccccc3[nH]2)c(C)n1-c1cc(C(=O)O)cc(C(=O)O)c1	1.1	3938	-2.1	-4.9
C=CCn1c(CCNC(=O)c2cccs2)nnc1SCC(=O)c1ccc(Cl)cc1	0.2	23328*	0.7	-0.2
CC(C)NC(=O)NC(=O)COC(=O)CCOc1ccccc1	-0.2	24104*	-1.1	0.9
O=C(NCCNC(=O)c1ccccc1)c1ccccc1	1.0	4755	3.0	1.4
O=S(=O)(NCc1ccc2c(c1)OCO2)c1ccc2oc3ccccc3c2c1	-0.2	16406*	1.5	-0.8
CCn1c(COc2ccccc2)nnc1SCC(=O)Nc1cc(C)ccc1OC	0.0	10154	-11.6	-1.9
Cc1csc(NC(=O)C2CCN(C(=O)CSc3nnc(C)n3Cc3ccccc3)CC2)n1	u	20510*	-5.6	0.7
Cc1noc(C)c1CSc1nc2sc(C)c(C)c2c(=O)n1-c1ccccc1	-0.4	4387	-11.1	-9.8
CCCc1c(C(=O)N/N=C(\C)c2ccccn2)nnn1-c1nonc1N	-0.4	3873	-5.2	2.1
CN1CCN(c2ccc(NC(=O)COc3ccccc3)cc2Cl)CC1	2.6	5927	-3.5	-0.2
COc1ccc(C2NC(=O)NC(O)(C(F)(F)F)C2C(=O)c2ccccc2)cc1OC (stereo not given)	-0.2	u	-7.9	2.3
COc1ccccc1N1CCN(C(=O)C(NS(=O)(=O)c2cccs2)c2ccccc2)CC1 (stereo not given)	-1.7	16978*	-1.4	-0.4
CCOC(=O)COc1ccccc1/C=C1\NC(=O)NC1=O	-0.3	4868	0.4	2.2
CN(c1ccccc1C(=O)N1CCc2ccccc2C1)S(C)(=O)=O	-0.2	22577*	-0.4	-4.3
CC(C)CC1NC(=O)N(CC(=O)Nc2ccc(OC(F)F)cc2)C1=O (stereo not given)	6.0	3996	16.0	-1.4
O=C(Nc1cccc(O)c1)c1cnn2cccnc12	2.1	19751*	0.2	-3.3
Clc1cccc(OCc2nnc(-c3ccccc3Br)o2)c1	0.8	3487	-6.1	2.6
CNC(=O)c1csc(-c2ccc(C)cc2)n1	2.1	20516*	2.7	-9.0
Cc1nnsc1C(=O)Nc1ccccc1Cl	1.4	21871*	0.4	-0.4
CCOC(=O)c1ccc(NC(=O)Cn2nnc(-c3ccc(F)cc3)n2)cc1	-2.5	23033*	-2.3	-0.4
C=CCn1c(SCc2c(F)cccc2Cl)nnc1-c1ccco1	-0.5	16837*	0.3	-2.5
COc1ccc(S(=O)(=O)Nc2ccc3ccccc3c2)cc1C	-3.8	25259*	-5.6	1.1
COc1ccc(C2C3=C(CC(C)(C)CC3=O)Oc3ncn(Cc4ccco4)c(=N)c32)cc1 (stereo not given)	25.6	8601	36.0*	3.7
COc1ccc(OC)c(CC(=O)N2CCc3cc(OC)c(OC)cc3C2)c1	1.1	3793	u	-8.5
SMILES	BoNT-A LC inh2	Autofluor counter	BoNT-F LC inh	Anthrax LF inh2
COc1nc(-c2ccccc2)ccc1-c1noc(-c2cccnc2)n1	-2.5	23960*	-5.4	-1.5
CCOc1ccc2[nH]c(=S)[nH]c2c1	-0.5	4344	-9.0	-0.7
COc1ccc(-c2noc(CCC(N)=O)n2)cc1OC	u	22164*	-8.4	-4.2
O=C(CNC(=O)c1ccc2ccccc2c1)NCc1ccc(F)cc1	-3.0	3301	-20.3	-4.6
C=CCn1c(=O)[nH]c2cc(C(=O)N3CCN(c4cc(C)ccc4C)CC3)ccc2c1=O	0.0	16226*	1.6	-1.6
COC(=O)c1c(C(=O)OC)c2n(c1C)Cc1ccccc1C2	-0.7	22637*	0.4	-3.3
COc1cc2ccccc2cc1C(=O)NCC(c1cccs1)N(C)C (stereo not given)	-0.1	4151	-2.8	1.5
Cc1csc(Sc2ccc([N+](=O)[O-])cc2C(=O)OCC(=O)NC2CCCC(C)C2C)n1 (stereo not given)	0.5	16483*	-0.2	-0.4
COC(=O)c1cc(OC)c(OC)cc1NC(=O)c1c(-c2ccccc2Cl)noc1C	3.2	21663*	4.7	0.0
CCc1ccc(C(=O)c2oc3nc(C)cc(C)c3c2N)cc1	-2.6	20259*	-3.4	-5.0

Screens: PubChem BioAssay, NMMLSC
